In all, about 2,400 compounds went through this assay and about 750 (31%) were called active.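 How the source made its calls: active means median signal gain over dofetilide-blocked control wells reaching their mean plus 3 SD, so readout 1 at least 0; inactive means the rest.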 This is one part of the list.

The target of this assay is Voltage-gated inwardly rectifying potassium channel KCNH2 (Homo sapiens) (UniProt Q12809). In words: modulators restoring hERG flux under dofetilide – cell-based, thallium flux, duplicate retest, dofetilide IC70, confirmation (AID 1835). As to conditions: hERG cell line, FluxOR thallium flux, dofetilide-blocked; at 10 µM; hits give high values.
Chain of Voltage-gated inwardly rectifying potassium channel KCNH2 (Homo sapiens) (Q12809 whole entry, looked up): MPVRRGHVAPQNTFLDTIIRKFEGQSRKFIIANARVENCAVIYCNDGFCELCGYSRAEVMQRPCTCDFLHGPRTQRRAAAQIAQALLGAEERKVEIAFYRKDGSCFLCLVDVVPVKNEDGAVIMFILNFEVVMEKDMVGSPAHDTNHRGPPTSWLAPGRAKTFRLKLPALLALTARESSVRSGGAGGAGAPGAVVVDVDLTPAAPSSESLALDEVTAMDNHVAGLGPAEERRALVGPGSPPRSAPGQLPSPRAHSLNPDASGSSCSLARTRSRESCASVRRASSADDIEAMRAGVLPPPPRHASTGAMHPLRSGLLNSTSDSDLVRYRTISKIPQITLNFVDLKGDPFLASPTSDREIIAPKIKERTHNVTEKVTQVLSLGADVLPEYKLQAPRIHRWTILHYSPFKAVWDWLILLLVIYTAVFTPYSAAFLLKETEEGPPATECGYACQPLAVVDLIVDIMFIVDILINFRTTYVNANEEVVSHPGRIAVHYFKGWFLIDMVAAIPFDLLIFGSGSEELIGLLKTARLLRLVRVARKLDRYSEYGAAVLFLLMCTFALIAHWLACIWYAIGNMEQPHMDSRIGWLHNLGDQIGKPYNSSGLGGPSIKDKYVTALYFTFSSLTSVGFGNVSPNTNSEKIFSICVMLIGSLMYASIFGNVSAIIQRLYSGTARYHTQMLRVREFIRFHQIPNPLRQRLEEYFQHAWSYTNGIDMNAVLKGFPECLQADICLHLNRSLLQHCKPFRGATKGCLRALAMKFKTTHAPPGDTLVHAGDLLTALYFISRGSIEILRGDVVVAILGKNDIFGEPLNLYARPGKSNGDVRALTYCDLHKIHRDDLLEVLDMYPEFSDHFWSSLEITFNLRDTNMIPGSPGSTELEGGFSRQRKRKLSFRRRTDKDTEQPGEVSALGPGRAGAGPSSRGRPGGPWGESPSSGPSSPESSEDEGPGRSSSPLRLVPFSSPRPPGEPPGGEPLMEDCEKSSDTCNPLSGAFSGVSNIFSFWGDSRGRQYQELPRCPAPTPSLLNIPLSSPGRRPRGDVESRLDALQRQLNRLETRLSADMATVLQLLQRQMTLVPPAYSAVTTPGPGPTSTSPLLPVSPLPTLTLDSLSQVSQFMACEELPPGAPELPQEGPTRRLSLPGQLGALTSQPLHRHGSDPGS
For `CCCOc1ccc(C(=O)NNC(=S)NC(=O)c2ccccc2)cc1`, the activity increase over dofetilide control, less the hit threshold is -36% (inactive).
Under `S=c1nc(Cc2ccc(Cl)cc2)[nH]c2ccccc12` stands 90% (active); under `Cc1cc(SC#N)cc(C)c1NC(=O)CCl`, -1% (inactive); under `COC(=O)c1ccc(/C=C/c2ccc3cccc(OC)c3n2)cc1`, -7% (inactive).
`C=CCn1c(=S)[nH]c2cc(-c3ccccc3)sc2c1=O`: the activity increase over dofetilide control, less the hit threshold is 6% (active).
Take `Cc1cc(NC(=O)CCCn2cnc([N+](=O)[O-])n2)no1`: the activity increase over dofetilide control, less the hit threshold was -9% (inactive).
Under `O=C(CSc1nnc(SCc2ccccc2)s1)N/N=C/c1ccc(Cl)cc1Cl` stands -6% (inactive).
Under `O=C(Nc1ccc(Cl)c(Cl)c1)Nc1nnc(CSc2ccccc2)s1` stands -10% (inactive).
With `CCOc1ccccc1NC(=O)C(=O)CC(=O)c1ccc(OC)cc1`, the activity increase over dofetilide control, less the hit threshold was 16% (active).
To `OC(COC(c1ccccc1)c1ccccc1)CN1CCCCC1` (stereo unspecified) belongs -18% (inactive).
Under `O=C(O)c1ccc(Cl)cc1Nc1nc2cc(Cl)ccc2o1` stands 10% (active); under `CC1CCN(C(=O)CSc2nnc(CNC(=O)c3ccco3)o2)CC1`, -15% (inactive).
To `CCCCOc1ccc(-c2c(C#N)c(N)[nH]c(=S)c2C#N)cc1` belongs 38% (active); to `CSc1nc(C)c2c(n1)N(c1ccc(C(C)C)cc1)CC2`, -9% (inactive); to `COc1ccc(C(=O)NNC(=O)C(=O)Nc2ccc(C)cc2)cc1`, 30% (active).
In the case of `COc1cccc(NC(=O)CSCc2n[nH]c(=O)[nH]2)c1`, the activity increase over dofetilide control, less the hit threshold was -20% (inactive).
Under `COc1ccc(OC)c(S(=O)(=O)NCc2cn3cccc(C)c3n2)c1` stands -17% (inactive).
As for `C=CCn1c(-c2cc(-c3ccc(C)cc3)nc3ccccc23)n[nH]c1=S`, the activity increase over dofetilide control, less the hit threshold was -16% (inactive).
For the molecule `Oc1c(Cl)cc(Cl)cc1/C=N/c1nccs1`, the activity increase over dofetilide control, less the hit threshold was -11% (inactive).
Under `COC(=O)Cn1c(=NC(=O)c2sc3ccccc3c2Cl)sc2cc(S(N)(=O)=O)ccc21` stands -2% (inactive).
To `CCOC(=O)/C(C)=N/NC(=O)c1ccc([N+](=O)[O-])cc1` belongs 17% (active).
Under `O=C(NC(=S)N1CCc2ccccc21)c1ccccc1` stands 43% (active); under `Fc1ccc(NC(=S)Nc2nccs2)cc1`, 0% (inactive).
Turning to `COc1ccc(-c2cnn(C3CCS(=O)(=O)C3)c2N)cc1` (stereo unspecified), the activity increase over dofetilide control, less the hit threshold was -23% (inactive).
Under `CC1(C)CC2CC(C)(CN2C(=S)NC(=O)c2ccccc2Cl)C1` (stereo unspecified) stands 28% (active).
To `Cc1nc(-c2nc(-c3c(C(=O)NNC(=O)c4ccc(Cl)cc4)noc3C)cs2)cs1` belongs -17% (inactive).
To `O=C1NCCN1Cc1ccccc1F` belongs -20% (inactive); to `CCC(C)(C)C1CCc2c(sc(NC(=O)c3ccccc3C(=O)O)c2C#N)C1` (stereo unspecified), 18% (active).
For the molecule `CC(C)N1CC(C(=O)Nc2ccc(Cl)c(Cl)c2)CC1=O` (stereo unspecified), the activity increase over dofetilide control, less the hit threshold was -8% (inactive).
Under `CCc1nnc(NC(=O)c2cccc(C(=O)Nc3nnc(CC)s3)n2)s1` stands -10% (inactive); under `CC(C)(C)c1ccc(C(=O)CC(=O)c2cc(Cl)ccc2O)cc1`, 17% (active).
As to `C=C(C)CNC(=S)NN=C1c2ccccc2-c2ccccc21`, the activity increase over dofetilide control, less the hit threshold was 15% (active).
Under `Cc1ccc(NC(=O)CCc2nc3sc4c(c3c(=O)[nH]2)CCCC4)c(Br)c1` stands -17% (inactive); under `CC12CCC3(CO)COC(c4ccccc4O1)C2C3` (stereo unspecified), -5% (inactive).
To `O=c1c(-c2ccccc2)nc(-c2ccccc2)cn1O` belongs 33% (active).
Under `CCOC(=O)c1c(C=O)c(C)n(Cc2ccccc2)c1C` stands -5% (inactive); under `O=C(NCc1cccnc1)c1ccc(NS(=O)(=O)c2ccc(F)cc2)cc1`, -9% (inactive); under `CCC1(CC)Cc2ccccc2-c2[nH]c(=S)[nH]c(=O)c21`, -6% (inactive).
Regarding `CCC(C)(C)NC(=O)c1ccc(Sc2nncn2C)c([N+](=O)[O-])c1`, the activity increase over dofetilide control, less the hit threshold is -4% (inactive).
Under `CCOC(=O)C1=C(Cc2ccc(C)cc2)C(=O)c2ccccc2C1=O` stands 17% (active); under `CCCCOC(=O)Nc1nnc(C(C)C)s1`, -14% (inactive).
In the case of `CC1CCc2c(sc(NS(=O)(=O)c3ccccc3)c2C(=O)OC(C)C)C1` (stereo unspecified), the activity increase over dofetilide control, less the hit threshold is 7% (active).
In the case of `O=C(NC1CCN(c2ncccn2)CC1)c1c(F)cccc1F`, the activity increase over dofetilide control, less the hit threshold is -2% (inactive).
Under `COC(=O)c1c(NC(=O)C2CC=CCC2C(=O)O)sc(C)c1C` (stereo unspecified) stands -13% (inactive).
To `COc1cccc2sc(Nc3nnc(-c4ccc(F)cc4)o3)nc12` belongs 83% (active).
To `CC(Oc1ccc(Cl)cc1Cl)C(=O)Nc1cccnc1` (stereo unspecified) belongs -23% (inactive); to `Cc1ccc(C(C)NC(=O)C2CCCC2)cc1C` (stereo unspecified), 4% (active); to `Cc1ccccc1NC1=NC(=S)N(c2ccccc2)C12CCCCC2`, 22% (active).
On to `CCc1c(C)sc(NC(=O)CN2CCN(C(=O)c3ccco3)CC2)c1C(=O)OC`, for which the activity increase over dofetilide control, less the hit threshold is 1% (active).
To `O=c1[nH]c(=S)[nH]c2c1C(c1ccc(Br)cc1)c1c([nH]c(=S)[nH]c1=O)O2` belongs -17% (inactive).
To `COc1ccc(C(=O)NNC(=O)CSc2nnc(COc3ccccc3)n2C)cc1` belongs -24% (inactive).

For the origin of these results see PubChem BioAssay AID1835 (Johns Hopkins Ion Channel Center, 2009).
